From PubChem BioAssay (NCATS)
“And” between values parts separate entries of the source, which are not always exact repeats. Identical values can stand only once. Records with an inconclusive call do not appear. A number with no mark means an inactive call. The source made the active and inactive calls. Calls come from the whole dose curve; as a rule, active = well fitted curve in the direction sought with a large enough effect; inconclusive = small, poorly fitted or top-dose-only effect, or another doubt; inactive = no such curve, though single readings can be large; an effect the other way counts as inactive or inconclusive.

Legend:
[1] = test system: Zika virus NS2B-NS3 protease; experiment: Primary screen GU AMC qHTS for Zika virus inhibitors (AID 1347154); settings: Zika NS2B-NS3 unlinked protease, AMC fluorogenic substrate; series mostly up to 54.1 µM;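 note: 0% = no-inhibitor control and -100% = no-enzyme control; nearly all actives have a fitted effect of over 70% in size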
Summary of the method: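 Unlinked Zika NS2B hydrophilic domain/NS3 protease domain noncovalent complex (25 nM final) in 10 mM Tris-HCl pH 8.0, 0.01% Tween 20, with AMC peptide substrate. Fluorescence (ex 340, em 450 nm) change over 15 min, room temperature; percent inhibition fitted to 4-parameter Hill equation.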

[2] = Confirmatory screen GU Rhodamine qHTS for Zika virus inhibitors qHTS (AID 1347157); settings: purified enzyme assay, Rhodamine110 substrate fluorescence, 15 min; note: potency is the fitted concentration of half-maximal effect; nearly all actives have a fitted effect of over 70% in size
Summary of the method: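 Percent inhibition derives from the 15-min fluorescence change (ex 480, em 540 nm), normalized to no-enzyme and no-inhibitor wells. Reactions contained 25 nM NS2B-NS3 complex and 1.5 microM substrate in 10 mM Tris-HCl pH 8.0.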

[3] = Confirmatory screen NINDS Rhodamine qHTS for Zika virus inhibitors (AID 1347161); settings: purified enzyme assay, Rhodamine110 substrate fluorescence, 15 min; note: potency is the fitted concentration of half-maximal effect; nearly all actives have a fitted effect of over 60% in size
Summary of the method: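 qHTS dose-response: 25 nM linked protease, pH 8.0 Tris/Tween buffer, cpd titration, 15 min RT preinc, 1.5 microM Rhod110 peptide, 15 min reaction (~15% conversion), Ex480/Em540; 4-parameter Hill fit.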

[4] = test system: Zika virus NS2B-NS3 protease (linked); experiment: 384 well plate NINDS AMC confirmatory qHTS for Zika virus inhibitors (AID 1347163); settings: Recombinant NS2B-NS3 protease, Ac-VKTGKR-AMC fluorescence; series mostly up to 100 µM; note: potency is the fitted concentration of half-maximal effect; nearly all actives have a fitted effect of over 50% in size
Summary of the method: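 Enzyme (5, 30 or 60 nM final) first met test compounds for ~15 min. The AMC-tagged peptide Ac-VKTGKR-AMC followed at 30 microM. Fluorescence was then recorded at 25 min and scaled against no-enzyme and no-inhibitor wells.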

[5] = test system: Zika virus NS2B-NS3 protease (linked construct); experiment: 384 well plate NINDS Rhodamine confirmatory qHTS for Zika virus inhibitors (AID 1347164); settings: rhodamine-110 peptide substrate fluorescence; series mostly up to 100 µM;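 note: fluorescence from protease cleavage of Ac-LKRR-rhodamine 110 substrate; nearly all actives have a fitted effect of over 65% in size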; note: potency is the fitted concentration of half-maximal effect;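 for activity change, negative = inhibition: top concentration of the series differs between compounds; plate controls were no-inhibitor control for no effect and no-enzyme control for full effect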
Summary of the method: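 Fluorescence read at ex 485 nm/em 538 nm, 25 min after adding 10 microM Ac-LKRR-Rd substrate at room temperature in the dark; signal normalized to no-enzyme and no-inhibitor controls. Enzyme final 5, 30 or 60 nM; compounds, ~15 min preincubation.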

[6] = Tertiary RLuc qRT-PCR qHTS assay for Zika virus inhibitors (AID 1347169); settings: infected Vero cells, reporter luminescence, 48-72 h; series mostly up to 45.9 µM; note: top concentration of the series differs between compounds; % is set by controls: 0 for no effect and ±100 for the full control effect; nearly all actives have a fitted effect of over 55% in size
Summary of the method: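 Luminescence read-out: live-cell Renilla luciferase substrate applied to infected Vero cells, signal measured after 1-1.5 hrs. Cells had received compound before ZIKV-RLuc (Cambodian strain, MOI 1-2) infection and were incubated 48-72 hrs at 37 degrees C.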

[7] = test system: Zika virus NS2B-NS3 protease (unlinked complex); experiment: Confirmatory screen GU AMC qHTS for Zika virus inhibitors (AID 1347153); settings: Recombinant NS2B-NS3 protease, AMC substrate fluorescence;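 note: enzyme at 25 nM with substrate at 10 µM below its Km of 18.3 µM; potency is the fitted concentration of half-maximal effect; nearly all actives have a fitted effect of over 70% in size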
Summary of the method: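 Unlinked NS2B-NS3 complex (25 nM) in 10 mM Tris-HCl pH 8.0, 0.01% Tween 20 preincubated 15 min with compound, then 10 microM Bz-Nle-KRR-AMC (Km 18.3 µM). Fluorescence change over 15 min, normalized, Hill-fitted.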

[8] = ZIKV-mCherry secondary qHTS for Zika virus inhibitors (AID 1347158); settings: Vero cells, ZIKV-mCherry infection imaging, 48-72 h; series mostly up to 49.2 µM; note: top concentration of the series differs between compounds
Summary of the method: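 This orthogonal imaging screen measured ZIKV-mCherry infection of Vero cells exposed to compound, MOI 1, 48-72 h. Percent infection came from segmented nuclei scored mCherry-positive above 3 SD of negative controls.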

[9] = test system: Zika virus NS2B-NS3 protease (unlinked); experiment: Optimization of GU AMC qHTS for Zika virus inhibitors: Unlinked NS2B-NS3 protease assay (AID 1347151); settings: recombinant ZIKV NS2B-NS3 protease, fluorogenic AMC substrate; note: potency is the fitted concentration of half-maximal effect; nearly all actives have a fitted effect of over 80% in size
Summary of the method: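 Fluorescence read-out (340 nm ex / 450 nm em) of AMC peptide cleavage, taken immediately and after 15 min at room temperature (~20% conversion). Enzyme was the unlinked NS2B–NS3 complex at 25 nM in Tris pH 8.0 buffer.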

[10] = Vero cells viability qHTS for Zika virus inhibitors (AID 1347167); settings: cytotoxicity counter-screen (Zika); series mostly up to 45.9 µM; note: % is set by controls: 0 for no effect and ±100 for the full control effect
Summary of the method: (§1)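 To flag cytotoxic protease inhibitors, viability is measured by ATP-dependent luminescence (CellTiter Glo) after cells attached overnight receive compound for 24 to 48 hours in DMEM with 4% FBS.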

[11] = test system: Zika virus NS2B-NS3 protease (linked construct); experiment: Primary screen NINDS Rhodamine qHTS for Zika virus inhibitors (AID 1347160); settings: purified NS2B-NS3 protease, Rhodamine110 substrate fluorescence; series mostly up to 57.1 µM; note: potency is the fitted concentration of half-maximal effect; nearly all actives have a fitted effect of over 55% in size
Summary of the method: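 Each compound, titrated, sat 15 min with 25 nM linked protease before 1.5 microM Rhodamine110 substrate went in. Fluorescence gain over the next 15 min, in pH 8.0 Tris with Tween 20, gave Hill-fitted curves.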

[12] = HepG2 cells viability qHTS for Zika virus inhibitors (AID 1347168); settings: Zika counter-screen; series mostly up to 45.9 µM; note: % is set by controls: 0 for no effect and ±100 for the full control effect
Summary of the method: as §1

[13] = test system: Zika virus NS2B-NS3 protease (linked construct); experiment: Confirmatory screen NINDS AMC qHTS for Zika virus inhibitors (AID 1347152); settings: Purified linked NS2B-NS3, AMC substrate fluorescence; series mostly up to 56.6 µM; note: potency is the fitted concentration of half-maximal effect; nearly all actives have a fitted effect of over 70% in size
Summary of the method: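 Linked NS2B-NS3 1 nM, Tris pH 8.0/0.01% Tween 20; cpd 15 min RT dark; + Nle-KRR-AMC 10 µM (Km 18.3 µM); read 0 and 15 min, 340/450 nm; %inh vs controls, 4-param Hill.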

[14] = test system: Zika virus NS2B-NS3 protease (unlinked complex); experiment: Primary screen GU Rhodamine qHTS for Zika virus inhibitors: Unlinked NS2B-NS3 protease assay (AID 1347159); settings: Recombinant ZIKV NS2B-NS3 protease, Rhodamine110 substrate fluorescence; series mostly up to 107 µM; note: potency is the fitted concentration of half-maximal effect; nearly all actives have a fitted effect of over 60% in size
Summary of the method: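 In dose–response format, inhibition of unlinked protease (25 nM) was measured with 1.5 microM bis-peptide Rhodamine110 substrate. Aprotinin served as the intraplate control.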

In the case of `CNc1cc(OC)c(C(=O)N[C@H]2CCN(Cc3ccccc3)[C@H]2C)cc1Cl`, the outcome [1] was “inactive”.
In the case of `O=S(=O)(O)c1cc(O)c2c(N=Nc3ccc(Nc4ccccc4)c4c(S(=O)(=O)O)cccc34)cc(S(=O)(=O)O)cc2c1`, the Potency [2] was 2.82 µM (active), the Potency [3] was 5.62 µM (active) and the Potency [4] was 12.6 µM (active). For the same compound, the Potency [5] was 6.31 µM (active) and the activity change, negative = inhibition [6] was -4.11% [at 1.74 µM].
With `O=S(=O)(O)c1ccc2c(N=Nc3ccc(S(=O)(=O)O)c4ccccc34)c(O)c(S(=O)(=O)O)cc2c1` the Potency [7] was 31.2 µM (active), the Potency [2] was 10 µM (active) and the outcome [8] was “inactive”. For the same compound, the Potency [3] was 3.16 µM (active), the Potency [4] was 63.1 µM (active) and 79.4 µM (active) and the Potency [5] was 15.8 µM (active) and 12.6 µM (active). The Potency [6] was “inactive”.
For `CC(=O)OC(C)OC(=O)C(C)c1ccc(-c2ccccc2)c(F)c1` (stereo not given), the outcome [1] was “inactive”.
In the case of `CC(NC(=O)Cc1cc(F)cc(F)c1)C(=O)NC(C(=O)OC(C)(C)C)c1ccccc1` (stereo not given), the outcome [1] was “inactive”.
With `CC(C)N=c1cc2n(-c3ccc(Cl)cc3)c3ccccc3nc-2cc1Nc1ccc(Cl)cc1` the Potency [9] was 0.607 µM (active), the outcome [1] was “inactive” and the outcome [8] was “inactive”. The Potency [5] was “inactive” and the outcome [10] was “inactive”.
For `CC(C)c1cc2c(c(O)c1O[C@@H]1O[C@H](CO)[C@@H](O)[C@H](O)[C@H]1O)CC1(O)CCC(O)C(C)(C)C1CC2` (stereo not given in full), the Potency [2] was 17.1 µM (active), the Potency [11] was 7.94 µM (active) and the Potency [3] was 7.64 µM (active). The outcome [10] was “inactive”, the outcome [12] was “inactive” and the Potency [6] was “inactive”.
In the case of `N#CC1C(=O)Nc2scc(-c3ccc(-c4ccccc4O)cc3)c2C1=O` (stereo not given), the Potency [13] was 22.1 µM (active), the Potency [2] was 3.93 µM (active) and the Potency [14] was 2.51 µM (active). The Potency [11] was 3.16 µM (active), the Potency [3] was 2.48 µM (active) and the Potency [4] was 6.31 µM (active). For the same compound, the Potency [5] was 12.6 µM (active), the outcome [10] was “inactive” and the outcome [12] was “inactive”.
